In all, about 390,000 compounds went through this assay and about 1,400 (0.36%) were called active. Inconclusive results (about 2%) are left out. Calls come from the whole dose curve; as a rule, active = well fitted inhibition curve with a large enough effect; inconclusive = small, poorly fitted or top-dose-only effect; inactive = no such curve, though single readings can be large or run the other way. The list comes from a sample in which actives are over-represented; it also holds similar structures and randomly drawn compounds. Where a call stands in place of a potency, no number is given.
biological target: Flap endonuclease 1 (Homo sapiens) (UniProt P39748); assay: qHTS Assay for the Inhibitors of Human Flap endonuclease 1 (FEN1).; note: nearly all actives have a fitted effect of over 65% in size; settings: Recombinant FEN1 flap cleavage, fluorescence, 15 min; series mostly up to 114 µM
Sequence (P39748 whole entry, looked up, the tested form may be a part): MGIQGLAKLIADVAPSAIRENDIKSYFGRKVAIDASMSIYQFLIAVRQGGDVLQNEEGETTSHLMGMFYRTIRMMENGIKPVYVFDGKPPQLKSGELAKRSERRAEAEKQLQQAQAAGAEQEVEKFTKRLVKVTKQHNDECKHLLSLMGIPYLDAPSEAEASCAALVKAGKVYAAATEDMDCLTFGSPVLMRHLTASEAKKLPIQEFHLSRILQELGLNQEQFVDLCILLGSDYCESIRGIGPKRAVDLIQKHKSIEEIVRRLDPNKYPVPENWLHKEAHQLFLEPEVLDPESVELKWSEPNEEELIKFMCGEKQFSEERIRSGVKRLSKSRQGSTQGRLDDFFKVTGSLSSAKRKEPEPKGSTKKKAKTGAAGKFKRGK
Text: The major human flap endonuclease FEN1 is an efficient structure-specific enzyme that recognizes and cleaves a 5'-unannealed DNA flap. It belongs to the RAD2 family nucleases, which are involved in DNA metabolism and are highly conserved in prokaryotes and eukaryotes. FEN1 is a key enzyme in DNA replication, repair and maintenance of genomic stability. 5'-flap removal by FEN1 is critical for Okazaki fragment processing during lagging strand DNA synthesis, long-patch base excision repair (LP BER), and regulating or facilitating recombination events. […] Deletion of the yeast FEN1 gene, i.e. rad27, results in an increased frequency of short DNA (3-32 bp) repeats, micro- and mini-satellite formation, trinucleotide repeat expansion, spontaneous recombination events, and a severe growth defect in association with cell cycle arrest in late S/G2 phase. […] Cells from fen1-/- blastocysts show increased apoptotic cell death after ionizing radiation treatment, and chicken cells lacking the fen1 gene are hypersensitive to DNA alkylating agents, e.g. methylmethane sulfonate (MMS) and N-methyl-N'-nitro-N-nitrosoguanidine (MNNG), as well as hydrogen peroxide.
NIH Chemical Genomics Center [NCGC]
NIH Molecular Libraries Probe Centers Network [MLPCN]
Assay Submitter (PI): David Wilson, National Institute of Aging
Three uL of reagents (buffer in column 3 and 4 as negative control and 10 nM FEN1 in columns 1, 2, and 5-48) were dispensed into 1,536-well black solid-bottomed plate. Compounds (23 nL) were transferred via Kalypsys pin tool equipped with 1536-pin array (10 nL slotted pins, V&P Scientific, San Diego, CA). The plates were then incubated for 15 min at room temperature, and 1 uL substrate (50 nM final concentration) were added to start the reaction read twice at 0 min read and 15 min on ViewLux reader. Throughout the screen, reagent bottle and all liquid lines were chilled and made light-tight to minimize reagent degradation. All screening operations were performed on a fully integrated robotic system (Kalypsys, San Diego, CA) containing one RX-130 and two RX-90 anthropomorphic robotic arms (Staubli, Duncan, SC). Library plates were screened starting from the lowest and proceeding to the highest concentration, and a "double-dipping" step of the highest concentration was required to access higher concentrations of compounds. Vehicle-only plates, with DMSO being pin-transferred to the entire column 5-48 compound area, were inserted uniformly at the beginning and the end of each library in order to monitor for and record any shifts in the background, which can be affected by reagent dispensers or loss in enzyme activity overtime. Screening data was corrected, normalized, and concentration-effect relationships were derived by using publicly-available curve fitting algorithms developed in-house (http://ncgc.nih.gov/pub/openhts). A four parameter Hill equation was fitted to the concentration-response data by minimizing the residual error between the modeled and observed responses.
Potency is the fitted concentration of half-maximal effect.

Structure (SMILES) | Potency
OC(CBr)CN1CCCCC1 (configuration not stated) | inactive
CC1(OC(=O)CCc2ccccc2)C(=O)C=C2C=C(c3ccc(C#N)cc3)N(CCc3ccccn3)C=C2C1=O (configuration not stated) | inactive
Cc1[nH]c2ccccc2c1C(=O)C(=O)N(C)c1ccccc1 | inactive
O=C(CSc1nc(=O)n(Cc2cccnc2)c2c1CCC2)Nc1ccc(F)cc1F | inactive
Cc1ccc(-c2nnc3ccc(SCC(N)=O)nn23)cc1 | inactive
CSc1n[nH]c(-c2ccco2)n1 | inactive
Oc1ccc(Cl)cc1C1C=C(c2ccc3c(c2)OCO3)NC(c2ccc(F)c(Br)c2)N1 (configuration not stated) | inactive
COc1cc(OC)c2c(C)cc(=O)oc2c1C(CCN1CCCCC1)c1ccc(N(C)C)cc1 (configuration not stated) | inactive
CN(C(=O)CSc1nc2ccc(NC(=O)COc3ccccc3)cc2s1)c1ccccc1 | inactive
Cc1ccc(S(=O)(=O)N2CCN(c3nc(-n4cnc5ccccc54)nc4ccccc34)CC2)cc1 | inactive
Cc1nc(/N=C(\N)NC(=O)NC2CCCCC2)nc2ccccc12 | inactive
CC(C)(C)c1ccc(S(=O)(=O)Nc2ccc(O)c(Sc3nc4ccccc4s3)c2)cc1 | inactive
CN1C(=O)/C(=C/c2ccco2)SC1=Nc1cccc(C(=O)O)c1 | 50.1 µM (active)
O=C(COC(=O)c1ccccc1OCCOc1ccccc1)Nc1cccc(Br)c1 | inactive
COc1ccc(OC)c(NC(=O)C2CCCN(S(=O)(=O)c3ccc4c(c3)CCCC(=O)N4)C2)c1 (configuration not stated) | inactive
S=c1[nH]nc(-c2cc(-c3ccsc3)n[nH]2)n1-c1ccccc1 | inactive
O=C(c1ccc2c(=O)n(Cc3ccco3)c(=S)[nH]c2c1)N1CCCC1 | inactive
CN(C(=O)CCN1C(=O)/C(=C/c2ccccc2F)SC1=S)C1CCS(=O)(=O)C1 (configuration not stated) | inactive
CCOC(=O)c1c(C)[nH]c(CCC(=O)NCCCN2CCN(c3cccc(Cl)c3)CC2)c1C | inactive
Cc1nc(N=C(N)N)nc2c(C)cccc12 | 35.5 µM (active)
CN(C(=O)COC(=O)c1cc(-c2ccco2)nc2ccccc12)C1CCS(=O)(=O)C1 (configuration not stated) | 50.1 µM (active)
CCOC(=O)C1CCN(C(c2ccc(F)cc2)c2sc3nc(-c4ccco4)nn3c2O)CC1 (configuration not stated) | inactive
CS(=O)c1ccc(/C=C2\C=Cc3ccccc32)cc1 (configuration not stated) | inactive
COc1ccccc1NC(=O)CSc1oc(-c2ccco2)nc1S(=O)(=O)c1ccc(Br)cc1 | inactive
O=C(NNc1c2ccccc2nc2ccccc12)c1cc2ccccc2cc1O | 50.1 µM (active)

Structure (SMILES) | Potency
COc1cccc(OC)c1C(=O)Nc1ccc2c(c1)n(C)c(=O)n2C | inactive
O=C(O)C1=C/C(=C/C=[N+]2c3cc(O)c(O[C@H]4OC(CO)[C@@H](O)[C@@H](O)[C@@H]4O)cc3C[C@@H]2C(=O)[O-])C[C@H](C(=O)O)N1 (some centres not stated) | inactive
C#CCOCCOCCOCCNc1nc(N2CCN(C(=O)[C@H](CCC(=O)O)n3cc(CN)nn3)CC2)nc(N2CCN(C(=O)[C@H](CCC(=O)O)n3cc(CN)nn3)CC2)n1 | inactive
Cc1csc(NCC(=O)c2c[nH]c3ccccc23)n1 | inactive
COc1ccc(CN(Cc2ccccc2)C(=O)c2ccc(O)cc2)cc1COc1ccc(NC(C)=O)cc1 | inactive
CCCC(=O)N1CCN(c2nc3c(OC)ccc(C)c3s2)CC1 | inactive
Fc1ccc(-c2ccc(NCCN3CCOCC3)nn2)cc1 | inactive
CN(C)c1ccc(/C=C/c2sc3ccccc3[n+]2CCCCBr)cc1 | 50.1 µM (active)
Cc1ccc(C)c(Nc2nnc(-c3ccc(C)c(S(=O)(=O)N4CCCCC4)c3)c3ccccc23)c1 | 89.1 µM (active)
Cc1ccc(Cl)cc1NC(=O)/C(C#N)=C\c1cn(Cc2ccc(F)cc2)c2ccccc12 | 89.1 µM (active)
CC(C)(C)OC(=O)N(Cc1ccco1)S(=O)(=O)c1ccccc1Br | inactive
N#CC1=C(N)Oc2cc(O)ccc2C1C1CCCCC1 (configuration not stated) | inactive
O=C(NCc1ccccc1)C(=O)NCC(c1ccco1)S(=O)(=O)c1ccc(Cl)cc1 (configuration not stated) | inactive
O=C(CN1C(=O)c2cccc3cccc(c23)C1=O)N1CCCCC1 | inactive
CC(C)(C)OC(=O)N1CCC(c2c(C(=O)NCc3ccccn3)cnn2-c2ccc(F)cc2)CC1 | inactive
CN(C)C1=C2C=CC=CC2/C(=C2/C=Cc3ccccc32)C=C1 (configuration not stated) | inactive
O=C1c2ccccc2C(=O)N1c1ccc(S(=O)(=O)N2CCOCC2)c2ccccc12 | inactive
O=C1COc2ccc(-c3csc(-c4ccc(Cl)cc4)n3)cc2N1 | inactive
CC1=NN(c2ccc(Cl)c(C(=O)O)c2)C(=O)/C1=C/c1ccc(-c2ccccc2[N+](=O)[O-])o1 | 28.2 µM (active)
ClC/C=C/C[n+]1ccccc1Cl | inactive
O=[N+]([O-])c1ccc(S(=O)(=O)N2CCN(c3nc(-c4ccccc4)nc4ccccc34)CC2)cc1 | inactive
COC(=O)c1ccccc1NS(=O)(=O)c1ccc2[nH]c(=O)[nH]c2c1 | inactive
C/C=C/NNC(=O)Cc1ccc(OC)cc1 | inactive
O=C(O)c1cccc(N=NN2CCCCCC2)c1 | inactive
COc1cccc2sc3cc(NCC[C@@H]4CCCN4C)ccc3c(=O)c12 | 50.1 µM (active)

Structure (SMILES) | Potency
CC1CCCN(C(=O)c2cc(-c3ccco3)nc3ccccc23)C1 (configuration not stated) | inactive
Cc1cccc(NC(=O)COC(=O)c2ccccc2OCc2cccc(Br)c2)c1 | inactive
CC1(OC(=O)C2CCCC2)C(=O)C=C2C=C(c3ccc(C#N)cc3)OC=C2C1=O (configuration not stated) | 20 µM (active)
CCC(=C/c1sc2ccc3ccccc3c2[n+]1C)/C=C1\Sc2ccc3ccccc3c2N1C | 12.6 µM (active)
NS(=O)(=O)c1ccc(NC(=O)CSc2nnc3c(n2)[nH]c2ccccc23)cc1 | inactive
CCOC(=O)c1ccc(CS(=O)c2ccc(Cl)cc2)o1 (configuration not stated) | inactive
Cc1ccc(-c2nnc(Nc3ccc(C(=O)N(C)C)cc3)c3ccccc23)cc1S(N)(=O)=O | inactive
COc1nc(N=C(N)N)nc2c(C)cccc12 | 39.8 µM (active)
COc1ccc(/C=C/c2ccnc3ccccc23)cc1OC | inactive
CSc1nnc(SCc2nc3sc(C(=O)O)c(C)c3c(=O)[nH]2)s1 | 20 µM (active)
CN(C)CCNC(=O)c1ccc(Cl)c2cc3ccccc3nc12 | 11.2 µM (active)
Cc1cc(C)cc(NC(=O)CSc2nc(=O)n(CCN3CCOCC3)c3c2CCC3)c1 | inactive
Cc1ccc(S(=O)(=O)c2c(Nc3cccc(Cl)c3)sc(C(=O)c3ccc4c(c3)OCO4)c2N)cc1 | inactive
CCc1ccc2nc3sc(C(=O)Nc4nnc(CC)s4)c(N)c3cc2c1 | 44.7 µM (active)
Cc1ccc(C)c(N2CCN(CCCNC(=O)Nc3ccc(Cl)cc3)CC2)c1 | inactive
CC(C)(C)c1ccc(C(=O)C[N+]2(C)CCCc3ccccc32)cc1 (configuration not stated) | inactive
CN(Cc1ccccc1)c1ccc(/C=C/c2ccnc3ccccc23)cc1 | inactive
c1ccc(CSc2nnc(-c3ccco3)c(-c3ccco3)n2)cc1 | 56.2 µM (active)
Cc1c(CCO)sc[n+]1CC(=O)c1ccc2ccccc2c1 | inactive
CCOc1ncccc1C(=O)NNC(=O)c1cccc(S(=O)(=O)Nc2ccccc2OC)c1 | inactive
Cc1sc2nc(CSCC(=O)NC3CCCCC3)[nH]c(=O)c2c1C | inactive
C[N+](C)(CCCCCC[N+](C)(C)CCCN1C(=O)c2cccc3cccc(c23)C1=O)CCCN1C(=O)c2cccc3cccc(c23)C1=O | 2.51 µM (active)
COc1ccc(CCn2c3c(c(=O)[nH]c2=S)CN(C(C)C)CN3)cc1OC | inactive
CCc1nnc(NC(=O)c2cc(S(=O)(=O)N3CCCCC3)ccc2C)s1 | inactive
O=C(Nc1ccccc1C(F)(F)F)c1nc(S(=O)(=O)Cc2ccccc2F)ncc1Cl | inactive

Structure (SMILES) | Potency
O=C(NCc1ccccc1)c1cc(-c2cccc(Cl)c2)on1 | inactive
O=C1/C(=C\c2ccccc2Cl)SC(=S)N1CCC(=O)N1CCCc2ccccc21 | inactive
CN(CCOc1ccccc1)C(=O)c1cc(-c2ccco2)nc2ccccc12 | inactive
CCOc1nc(NCCN2CCOCC2)nc(Nc2ccc(C)cc2)n1 | inactive
CN1CCN(c2oc(-c3ccc(COc4ccc(Cl)cc4)o3)nc2C#N)CC1 | inactive
CCOC(=O)N1CCN(C(=O)CNC(=O)Cc2ccc(Cl)cc2)CC1 | inactive
CCCCC(CCCC)c1ccc(C=Nc2ccc(/C=C/c3ccnc4ccccc34)cc2)cc1 | inactive
O=C1C[C@H]2C=CCc3cccc(c32)CN1Cc1ccccc1 | inactive
O=C(Nc1ccccc1)c1ccccc1OCc1ccccc1 | inactive
C=COC(=O)N1CCN(/[N+]([O-])=N/Oc2ccc([N+](=O)[O-])cc2[N+](=O)[O-])CC1 | inactive
Cc1cccc(-c2nnc(SC(C)C(=O)Nc3ccccc3)n2C)c1 (configuration not stated) | inactive
COc1ccc2c(c1)c(=Cc1ccc(N(C)C)cc1)c1cc(-c3ccccc3)[n+](C)n12 | 4.47 µM (active)
Cc1cc[n+](C2CCCCC2)cc1 | inactive
CCOc1ccc(NC(=O)CSc2nnc3c(n2)[nH]c2ccc(S(=O)(=O)N4CCOCC4)cc23)cc1 | inactive
Cn1nnc2c(N3CCN(c4ccccc4)CC3)ncnc21 | inactive
OC(CBr)C[n+]1cccc2cc(Br)ccc21 (configuration not stated) | inactive
COc1cc2[nH]c(C)c(CCN3CCN(c4ccccc4)CC3)c2cc1OC | inactive
COC(=O)CCCC1=CC2=CC(=O)C(C)(OC(=O)c3cccs3)C(=O)C2=CN1c1cccc(C#N)c1 (configuration not stated) | inactive
COc1cccc2c1C(=O)c1c(O)c3c(c(O)c1C2=O)CC(O)(C(C)=NNC(=O)c1ccc(Cl)c(Cl)c1)CC3OC1CC(N)C(O)C(C)O1 (configuration not stated) | 44.7 µM (active)
COc1cc(OC)c(OC)cc1/C=C1\C=Cc2ccccc21 | inactive
C(=Nc1ccc(/C=C/c2ccnc3ccccc23)cc1)c1cc2c3c(c1)CCCN3CCC2 | inactive
Cc1nc([N+](=O)[O-])cn1CC(=O)Nc1ccc2c(c1)OCO2 | inactive

Source: PubChem BioAssay AID588795 (National Center for Advancing Translational Sciences (NCATS), 2011)
